Giardia FBPA inh = qHTS Assay for Inhibitors of Fructose-1,6-bisphosphate Aldolase from Giardia Lamblia | A8B2U2 | actives 0.71% (n = 290,000) | AID 2451, 2010 | Potency, µM (titrated, usually from 59.6 µM), for the others: top-dose activity, negative = inhibition, actives largely listed as inhibitors | purified Giardia FBPA; further: potency means the concentration at half of the fitted maximal effect; on the % scale 0 is the no-effect control and ±100 the full control effect; nearly all actives have a fitted effect of over 55% in size
Target sequence (A8B2U2 whole entry, looked up): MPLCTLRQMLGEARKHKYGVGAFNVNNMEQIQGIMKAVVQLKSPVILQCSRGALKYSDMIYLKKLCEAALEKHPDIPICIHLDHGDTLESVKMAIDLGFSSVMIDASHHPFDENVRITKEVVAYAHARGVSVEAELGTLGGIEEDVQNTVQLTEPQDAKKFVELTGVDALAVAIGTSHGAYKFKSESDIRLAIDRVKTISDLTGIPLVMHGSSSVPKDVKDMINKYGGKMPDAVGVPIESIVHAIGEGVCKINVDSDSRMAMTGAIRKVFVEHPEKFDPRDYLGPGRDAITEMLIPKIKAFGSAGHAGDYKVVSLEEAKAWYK
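40 nM FBPA preincubated 10 min at RT with compound (up to 57.5 uM final), then substrate plus GAPDH/TPI/NAD/arsenate coupling and diaphorase/resazurin added. Fluorescence read after 20 min at RT, 525/598 nm.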
Pf growth 96h = Primary qHTS for delayed death inhibitors of the malarial parasite plastid, 96 hour incubation. Potency, µM (highest dose often 28.7 µM), inactives show at the highest dose activity change, negative = inhibition, actives largely listed as inhibitors. P. falciparum luciferase reporter growth, 96 h. actives 6.9% (n = 320,000); further: potency means the concentration at half of the fitted maximal effect; on the % scale 0 is the no-effect control and ±100 the full control effect
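P. falciparum expressing integrated firefly luciferase grown in erythrocytes (2% hematocrit, 0.05% parasitemia final) with compounds for 96 hours at 37 C, 5% CO2. Growth inhibition read as loss of luminescence after adding luciferase detection reagent.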
Shiga inhibitor = A qHTS for Small Molecule Inhibitors of Shiga Toxin; Vero cells, Shiga toxin protein synthesis inhibition reporter; inhibition, % at 38.7 µM; actives 9.2% (n = 290,000); in the data active means inhibition mostly above about 28%, no sharp cut-off; inactive means mostly below about 43%; further: 0% is about no effect
Pf growth 48h = Primary qHTS for delayed death inhibitors of the malarial parasite plastid, 48 hour incubation; AID 504832, 2011; P. falciparum luciferase growth in erythrocytes, 48 h; Potency, µM (top dose mostly 28.7 µM), for inactives: top-dose activity change, negative = inhibition, usual class: inhibitors; actives 5.9% (n = 310,000); further: potency means the concentration at half of the fitted maximal effect; on the % scale 0 is the no-effect control and ±100 the full control effect
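Luciferase-expressing parasites in RBCs, 2% Hct / 0.1% parasitemia final; RPMI 1640 + 0.5% Albumax; 37 C, 5% CO2, one generation; luminescence read-out, lower signal = inhibition.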
NS1 inh = qHTS Assay for Inhibitors of Influenza NS1 Protein Function | Potency, µM (top dose mostly 46.1 µM), for the others: at the top dose activity, positive = more growth | actives 0.4% (n = 270,000); calls by dose curve; further: potency means the concentration at half of the fitted maximal effect; actives are rising curves; nearly all actives have a fitted effect of over 50% in size
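Recovery from NS1-induced slow growth read by OD600 in budding yeast switched to galactose assay medium (pH 6.0, -URA) at 1:100 dilution. Compound 23 nl per well; the matching strain lacking NS1 serves as control.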
Cycloheximide cs = Cycloheximide Counterscreen for Small Molecule Inhibitors of Shiga Toxin; cell reporter, cycloheximide protein synthesis inhibition counterscreen; max response, %; actives 12% (n = 300,000); in the data active means max response mostly above about 13%, no sharp cut-off; inactive means mostly below about 14%; further: read at 38.3 µM for the half of the compounds with a filed dose; 0% is about no effect
Active calls of the source: *; i = inactive; ? = inconclusive; · = no result shown; ! = not confirmed by another sample; [ ] = remark or other dose. Sampled rows, rich in hits. Any-hit rate of the full collection: about 21%. Unless noted, the call rests on the fitted dose curve; in most records, active means well fitted curve in the direction sought with a large enough effect; inconclusive means small, poorly fitted or top-dose-only effect, or another doubt; inactive means no such curve, though single readings can be large; an effect the other way counts as inactive or inconclusive.

SMILES | Giardia FBPA inh | Pf growth 96h | Shiga inhibitor | Pf growth 48h | NS1 inh | Cycloheximide cs
O=C(CSc1ncccn1)NCc1ccc2c(c1)OCO2 | -1% | ? | 25* | 34% | -2% | 31
O=C(O)c1ccc2c3n(nc2c1)-c1ccc(Cl)cc1CO3 | -5% | 176% | 54* | 370% | -6% | 42*
Cc1ccc(OCC(=O)NNC(=O)C(C)Sc2ncnc3sc(C)c(C)c23)cc1 (stereo not given) | -2% | -17% | -6 | 15% | 13% | -1
Cn1c(=O)c2c(ncn2CN2CCN(Cn3cnc4c3c(=O)n(C)c(=O)n4C)CC2)n(C)c1=O | · | · | · | · | -8% | ·
COc1ccccc1CN1CCCC(CNC(=O)c2cccc3ccccc23)C1 (stereo not given) | 2% | ? | · | ? | 7% | -3
O=C(NC1CCCCC1)c1ccc([N+](=O)[O-])o1 | -3% | -10% | 72* | 10µM* | -22% | 43*
O=C1CN(C(=O)CSc2nc3cc(Cl)ccc3c(=O)n2Cc2ccccc2)c2ccccc2N1 | 7% | ? | -18 | 3.3µM* | ? | -3
O=C(Nc1nnc(SCCC2OCCO2)s1)C1CC(=O)N(c2ccccc2)C1 (stereo not given) | · | ? | -8 | -14% | 17% | -2
COc1ccccc1C(=O)OCC(=O)Nc1ccc(OC(F)F)cc1 | -1% | · | 93* | 21% | -52% | 21*
Cn1cccc1/C=N/N1CCN(Cc2cccc3ccccc23)CC1 | -13% | 2% | 11 | -6% | 1% | -1
CC(C)(C)C(=O)NC(=S)Nc1ccc(Cl)c(C(=O)O)c1 | 27% | -15%[5.75 µM] | 26 | 21%[5.75 µM] | · | 7
Cc1ccc2c(CC(=O)N(C)c3c(N)n(Cc4ccccc4)c(=O)[nH]c3=O)coc2c1 | · | 10% | · | 6% | · | ·
COc1ccc(CNS(=O)(=O)c2ccc3c(c2)NC(=O)C(C)S3)cc1 (stereo not given) | · | ? | -3 | 29% | 7% | 1
CC1=C(C(=O)Nc2ccc(C(=O)NCCC(C)C)cc2)SCCO1 | -5% | ? | -5 | -12% | 1% | -2
O=C(O)CCc1nn2cc(-c3ccccc3)nc2[nH]c1=O | ? | ? | 2 | ? | 7% | -2
Cc1ccc(O)c(NC(=O)CCC2CCCCC2)c1 | 3% | 13µM* | 138* | ? | -37% | 34*
CN(C)S(=O)(=O)N1CCN(S(=O)(=O)c2ccc3ccccc3c2)CC1 | 5% | ? | -16 | · | 0% | -2
CC(OC(=O)c1ncc(Cl)c(Cl)c1Cl)C(=O)NC1(C#N)CCCCC1 (stereo not given) | · | 49% | · | 61% | · | ·
O=C(Nc1ccc2c(c1)OCO2)N1CCOCC1 | -3% | · | 66* | 38% | -2% | 36*
COc1ccc(NC(=O)N2CC3(CCN(C(=O)c4cc(C(F)(F)F)cc(C(F)(F)F)c4)CC3)C2)cc1 | 0% | · | · | · | · | ·
CC(C)(C)c1cc2cccnc2n1Cc1cccc(Cl)c1 | 1% | ? | -11 | ? | -12% | -4
CCCCN(C)C(=O)c1ccc2c(c1)S(=O)(=O)c1ccccc1C2=O | · | ? | -16 | 4% | -4% | 5
Cc1cc(N2CCN(C)CC2)nc2ccc(NC(=S)NCCN3CCc4ccccc4C3)cc12 | -13% | ? | -3 | 9.3µM* | -3% | -3
Cc1ccc(S(=O)(=O)N2CCC(=O)N([C@H](COCc3ccc(C(F)(F)F)cc3)Cc3ccccc3)CC2)cc1 | -3% | · | i | · | · | 9
NC1C(O)OC(CO)[C@@H](O)[C@@H]1O[C@H]1O[C@@H](C(=O)O)C(O)C(O)C1O (stereo not given in full) | 4% | · | · | · | · | ·
SMILES | Giardia FBPA inh | Pf growth 96h | Shiga inhibitor | Pf growth 48h | NS1 inh | Cycloheximide cs
O=C(NCCc1ccccc1)C1CCCN(C(=O)Nc2ccc(F)cc2)C1 (stereo not given) | -4% | 7% | 24 | -2% | 6% | -6
COc1cccc([C@H]2Oc3ccc(OC)cc3/C(=N\O[C@@H]3O[C@H](COC(C)=O)[C@H](OC(C)=O)[C@H](OC(C)=O)[C@H]3OC(C)=O)[C@@H]2O)c1 | 0%[12.9 µM] | · | · | · | · | ·
COc1cc(/C=N/NC(=O)c2cc(O)cc(O)c2)ccc1OC(=O)c1ccccc1 | -9% | ? | -7 | -20% | 11% | -3
CCOc1ccc(NC(=O)CN(C)C(=O)C2=COCCO2)cc1OCC | · | 39% | · | 3% | · | ·
CNc1sc(C(=O)c2ccc(F)cc2)c(N)c1-c1nc2ccccc2s1 | -5% | -94% | 38 | · | -46% | 29*
CCCCn1c(N)c(-c2nc3ccccc3o2)c2c([N+](=O)[O-])nn(C)c(=O)c21 | -3% | 31% | -4 | 15% | 15% | 3
NS(=O)(=O)c1cc(C(=O)Nc2ccc3c(c2)CCC3)ccc1Cl | 7% | 15% | 89* | 41% | 8% | 20*
Cc1ccc(-c2nc(CN(C)Cc3cccc4cnccc34)c(C)o2)s1 | -8% | 13µM* | -7 | ? | -3% | 10
CCOC(=O)c1c(C)[nH]c(C(=O)OCC(=O)N(C)CC(=O)Nc2ccccc2Cl)c1C | · | -2% | · | 0% | · | ·
CCOc1ccc(C(=O)NCC(=O)N2CCCC2)cc1 | 13% | 49% | 50* | 11% | 17% | 18
COCCn1c(SCC(=O)N(C(C)C)C(C)C)nnc1-c1cc2ccccc2cc1O | 0% | ? | -10 | ? | -6% | -2
COCCCc1cc(F)c(S(=O)(=O)N2CCN(S(=O)(=O)c3ccc4c(c3)OCCO4)CC2)cc1F | · | · | -2 | · | · | -1
CCOC(=O)CN1C(=O)C(Sc2n[nH]c(-c3cccc(C)c3)n2)CCc2ccccc21 (stereo not given) | -4% | 9.3µM* | -19 | 13µM* | -2% | -5
CCOC(=O)c1c(C=O)c(C)n(Cc2ccccc2Cl)c1C | 11% | · | 11 | 3.3µM* | -53% | 10
O=C(NCc1ccccn1)c1ccc(NS(=O)(=O)c2ccccc2)cc1 | 7% | 101% | -2 | 5% | 25% | -3
CCn1nnc(NC(=O)c2ccc(-c3ccc(Cl)cc3)o2)n1 | 2% | -9% | 35* | 1% | 0% | 36*
COC(=O)C1=C(C)NC(C)=C(C(=O)OC)C1c1ccccc1OCc1c(C)no[n+]1[O-] | 8% | 6% | 11 | 12µM* | -10% | -2
CCCc1ccc(-c2cc(N)n[nH]2)cc1 | 0% | 104% | 27 | · | 8% | 30*
CC(C)C(=O)OCC(=O)Nc1ccc(N=Nc2ccccc2)cc1 | 0% | 338% | 46* | 277% | -6% | 31*
Cc1ccc(Oc2coc3cc(O)ccc3c2=O)cc1 | 9% | 2% | 29 | -11%[0.00184 µM] | -7% | 31*
NC(=O)c1oc2ccccc2c1NC(=O)c1ccc(F)cc1 | 1% | 7% | 0 | 4% | -24% | -2
CCOc1ccc(N(C)S(=O)(=O)c2ccc(C)c(C(=O)OCC(=O)c3c[nH]c4ccccc34)c2)cc1 | -6% | ? | 3 | 13µM* | -1% | 0
O=C(Nc1ccc(-c2cnco2)cc1)c1ccccc1 | 0% | 151% | 93* | 94% | -6% | 47*

Bioassay records as filed in PubChem.
